Screening data (PubChem BioAssay)
D3 antag – blocks the human D3 dopamine receptor. D3R cells, DiscoveRx beta-arrestin luminescence, antagonist mode; stronger effect = lower value. max response, negative = inhibition, %. 360,000 tested, 2.5% active; in the data active = max response below about -50%; inconclusive = no clear call, values can overlap the other calls; note: % is set by controls: 0 for no effect and ±100 for the full control effect
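Cells expressing the human receptor were seeded at 1500 cells/well, incubated overnight at 37 degrees C in 5% CO2, then exposed to library compounds with dopamine controls for 90 minutes at 37 degrees C before luminescent detection.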
D1 potentiator – potentiators of human D1 dopamine receptor. HEK293 TREx D1 cells, calcium flux, dopamine EC20 potentiation. 360,000 tested, 0.036% active. potentiation, % at 10 µM. P21728; in the data active = potentiation above about 30%; note: 0% is about no effect
Target sequence (P21728 whole entry, looked up): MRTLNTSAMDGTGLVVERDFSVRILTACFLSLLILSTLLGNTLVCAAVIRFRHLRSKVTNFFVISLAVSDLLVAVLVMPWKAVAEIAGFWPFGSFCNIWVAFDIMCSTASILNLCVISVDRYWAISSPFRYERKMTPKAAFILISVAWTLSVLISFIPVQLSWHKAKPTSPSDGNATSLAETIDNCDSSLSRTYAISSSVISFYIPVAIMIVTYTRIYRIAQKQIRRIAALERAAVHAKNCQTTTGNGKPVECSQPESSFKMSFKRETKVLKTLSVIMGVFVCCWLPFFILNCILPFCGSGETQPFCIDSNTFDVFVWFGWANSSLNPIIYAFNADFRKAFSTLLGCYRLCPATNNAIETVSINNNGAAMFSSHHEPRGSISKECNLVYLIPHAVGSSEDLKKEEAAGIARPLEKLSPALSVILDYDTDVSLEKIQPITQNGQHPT
D1 agonist – activates the human D1 dopamine receptor; HEK293 T-REx D1 cells, calcium flux, agonist mode; activation, % at 2 µM; 360,000 tested, 1% active; AID 504660; in the data active = activation above about 30%; note: 0% is about no effect
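Inducible HEK293 T-REx D1 cells, force-coupled to calcium signalling, were plated at 4000 cells/well with tetracycline and held overnight at 30 C. After no-wash calcium dye loading, compound-evoked calcium rise over 180 s flagged agonists.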
DRD3 agonist – activates the human D3 dopamine receptor | P35462 | D3R DiscoveRx beta-arrestin cells, luminescence, 90 min | max activation, % | 410,000 tested, 0.58% active | AID 652048; in the data active = max activation above about 30%; note: 0% is about no effect
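Agonist mode: compounds and dopamine controls were applied to plated cells for 90 min at 37 degrees C after an overnight attachment at 1500 cells/well. Luminescent read-out followed 30 - 60 minutes at room temperature with DiscoveRx detection reagent.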
D1 antagonist – antagonists of human D1 dopamine receptor. P21728. HEK293 TREx D1 cells, calcium flux, dopamine EC80; stronger effect = lower value. activity change, negative = inhibition, % at 10 µM. 360,000 tested, 3.2% active; in the data active = activity change below about -30%; note: % is set by controls: 0 for no effect and ±100 for the full control effect
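HEK293 T-REx cells expressing inducible, force-coupled D1 receptor; no-wash Ca dye, 30–90 min RT. Cmpd → 180 s read at 1 Hz → EC80 DA → 180 s read.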
* marks the source's active call; other numbers are inactive results; ? = inconclusive; · = not tested or not shown. Sampled rows, rich in hits. Any-hit rate of the full collection: about 6.1%.

SMILES	D3 antag	D1 potentiator	D1 agonist	DRD3 agonist	D1 antagonist
CNS(=O)(=O)c1ccc(CNC[C@H]2O[C@@H](n3ccc(N)nc3=O)[C@H](O)[C@@H]2O)cc1	3.6	·	·	-1.0	·
CCOC(=O)N1CCN(C(=S)NC(=O)c2ccc(F)c(F)c2)CC1	2.1	-3.8	1.5	6.0	7.7
Cc1noc(C)c1COc1ccc(C(=O)NCC2CCCO2)cc1 (centres undefined)	-52.2*	2.5	4.9	-5.9	26.5
CCc1cc(C(=O)Nc2ncccc2O)sc1C	-12.9	2.1	1.1	-0.9	-1.9
C1CCC(OCCN2CCN(CCOC3CCCCC3)CC2)CC1	-63.0*	-4.0	1.6	-27.0	-8.2
COc1ccc(-c2c(C)nn3c(C(F)(F)F)cc(-c4ccc(Br)cc4)nc23)cc1	·	1.4	0.2	6.6	-8.1
Cc1c(C(=O)N(C)C2CCCCC2)sc2ncnc(N3CCN(c4ccccc4)CC3)c12	37.3	-2.7	-0.4	7.9	-24.3
CCCCC/C=C\CCC(=O)N[C@H]1[C@H](Oc2c3cc4cc2Oc2ccc(cc2Cl)[C@@H](O[C@@H]2O[C@H](CO)[C@@H](O)[C@H](O)[C@H]2NC(C)=O)[C@@H]2NC(=O)[C@H](NC(=O)[C@@H]4NC(=O)[C@H]4NC(=O)[C@@H](Cc5ccc(c(Cl)c5)O3)NC(=O)[C@H](N)c3ccc(O)c(c3)Oc3cc(O)cc4c3)c3ccc(O)c(c3)-c3c(O[C@H]4O[C@H](CO)[C@@H](O)[C@H](O)[C@@H]4O)cc(O)cc3[C@@H](C(=O)O)NC2=O)O[C@H](CO)[C@@H](O)[C@@H]1O	·	·	·	-16.7	·
O=C(NCC(c1ccco1)N1CCCCC1)c1cc2c(s1)CCCC2 (centres undefined)	-75.3*	-3.1	-0.8	-23.7	10.1
O=C(C(=O)N1CCN(C(=O)c2ccco2)CC1)c1ccccc1	-13.9	·	·	-5.0	·
Nc1ccc(SCC(=O)Nc2cccc([N+](=O)[O-])c2)cc1	-22.7	-8.3	4.7	-7.2	-48.8*
CCN(CC)S(=O)(=O)c1cc([N+](=O)[O-])ccc1NNC(=O)Nc1ccc(Cl)c(Cl)c1	-83.7*	-11.6	8.5	-7.1	-26.8
CCN1CCN(C2=C(Cl)C(=O)N(Cc3ccccc3)C2=O)CC1	-50.5*	-8.8	0.6	-7.2	10.1
O=S(=O)(NCCc1ccc(Cl)cc1)c1ccc(N2CCCCS2(=O)=O)cc1	·	0.8	13.2	-14.0	-34.8*
Nc1ccc2nc3c(=O)n(C4CCCCC4)c(=O)[nH]c3nc2c1	-0.4	3.4	275.7*	12.7	3.0
CCCCn1c(-c2cccc3ccccc23)nc2cc3[nH]c(=O)c(C(C)C)nc3cc21	-2.0	-17.2	-0.5	2.9	-15.9
COc1ccc(N2C(=O)CC(N3CCN(c4ccccc4F)CC3)C2=O)cc1 (centres undefined)	-65.5*	2.2	0.7	4.4	3.2
COc1ccc(Cc2nnc(NC(=O)C3CCN(C(=O)c4ccco4)CC3)s2)cc1	-3.6	22.6	4.6	-2.5	5.6
Cc1ccc(C(C)C)c(OCCSc2nc(-c3cccs3)nc3cc(=O)[nH]n23)c1	·	-5.2	7.4	-6.0	-25.4
Cc1ccc(NC(=O)CSc2ncccn2)cc1S(=O)(=O)N1CCOCC1	?	·	·	-5.0	·
Cc1ccc(NC(=O)CSc2nccn2Cc2ccc3c(c2)OCO3)c(C)c1	·	-4.5	0.1	-0.3	4.9
COc1ccc2ccccc2c1CN1CCN(C)CC1	-81.7*	-5.8	3.8	-8.6	21.6
O=C1/C(=C/C=C/c2ccco2)SC(=S)N1c1ccc(O)cc1	-26.3	-3.6	5.7	0.1	7.8
COc1ccc(N2C(=O)CC(Sc3nnnn3-c3ccc(F)cc3)C2=O)cc1 (centres undefined)	-59.9*	0.8	6.4	-7.0	-4.8
Cc1ccc(C(=O)NCCn2c(C)cc3ccccc32)cc1C	·	-5.6	0.9	-21.3	-13.3
SMILES	D3 antag	D1 potentiator	D1 agonist	DRD3 agonist	D1 antagonist
COc1cccc(C2=CC(c3ccc(N(C)C)cc3)n3nnnc3N2)c1 (centres undefined)	1.4	-12.4	2.8	-4.7	-35.6*
CC1CC1c1ccc(/C=C(\C#N)C(=O)Nc2ccc(Cl)cc2)o1 (centres undefined)	?	-11.8	6.4	-25.9	3.2
Cc1ccc(Cl)cc1NC(=O)CN1C(=O)c2ccccc2Sc2ncccc21	·	-3.1	1.9	-19.3	1.0
CCOC(=O)c1cc(OC)c2cccc(CN3CCCC(C)(C(=O)NCCOC)C3)c2c1 (centres undefined)	-2.7	·	·	-0.5	·
Cc1cc(NC(=O)COC(=O)CCS(=O)(=O)c2ccc(Cl)cc2)no1	2.3	-0.8	1.2	16.2	8.8
NNC(=O)CCC(=O)Nc1ccccc1	1.7	-7.0	0.8	0.9	-32.8*
CN(C)c1ccc(/C=C/C(=O)c2c(O)c3ccccc3oc2=O)cc1	-3.9	-4.0	155.8*	4.1	-16.8
COc1cc2[nH]c(=O)n(C3CCCCC3)c(=O)c2cc1OC	-8.3	3.7	-3.1	-0.8	-12.5
CCCOc1ccc(N2C(=O)CC(NCc3cccs3)C2=O)cc1 (centres undefined)	0.0	-2.6	-0.9	-2.9	-3.2
N#C/C(=C\c1ccc[nH]1)C(=O)Nc1ccccc1F	-20.7	-4.8	0.5	-9.9	-31.2*
Cc1cc(NC(=O)COC(=O)CCCOc2ccc(Cl)cc2C)no1	0.0	-9.7	2.9	3.2	-30.1*
CN=Cc1sc2ccccc2c1O	7.5	4.7	-0.1	-0.3	5.0
COc1ccc(CNC(=O)CN2C(=O)NC3(CCCCCC3)C2=O)cc1OC	25.8	3.1	-4.4	-0.4	-8.6
Cc1ccccc1CN1CCN(CCCc2ccccc2)C(CCO)C1 (centres undefined)	-78.1*	-7.6	12.2	-23.3	2.5
O=C(CSc1nccn1Cc1ccc(Cl)cc1)Nc1ccc2c(c1)OCCO2	·	1.1	1.2	-2.7	-30.9*
CCN(CC)c1ccc(/C=C(\C#N)c2ccccn2)cc1	-12.7	-2.0	35.4*	-10.0	-86.6*
CC(=O)C1CCC2C3CC(C)=C4CC(O)CCC4(C)C3CCC12C (centres undefined)	-4.6	·	·	65.4*	·
CCc1ccccc1Nc1nc(N)nc(COC(=O)C2CCN(C(=O)c3ccc(F)cc3)CC2)n1	9.7	-4.7	3.8	7.7	-1.4
COc1cc(/C=C2\CCCc3c2nc2ccccc2c3C(=O)O)cc(OC)c1O	3.2	4.2	1.3	-3.2	8.1
O=C1CS/C(=C\[N+](=O)[O-])N1c1ccccc1	-70.8*	-0.9	2.0	-4.0	-15.4
Nc1c(N(CCC2=CCCCC2)C(=O)Cc2ccc(F)cc2)c(=O)[nH]c(=O)n1Cc1ccccc1	6.6	-0.8	19.1	-5.8	2.1
Cn1c(=O)n(C)c2cc([N+](=O)[O-])c(N3CCN(C(=O)c4cccc(Cl)c4)CC3)cc21	-59.8*	-4.0	3.8	-13.7	-14.4
CCOc1cccc(C(=O)N(Cc2ccc(F)cc2)C2CCS(=O)(=O)C2)c1 (centres undefined)	22.2	0.8	-4.2	38.1*	-9.6
O=C(NCc1cc(C(F)(F)F)cc(C(F)(F)F)c1)C1CC(c2cccc([N+](=O)[O-])c2)=NO1 (centres undefined)	0.2	-8.8	9.1	9.1	-54.4*
Fc1ccc(F)c(CNc2ncnc3cc(Cl)ccc23)c1	9.6	-8.5	10.9	5.5	-30.5*
